# From PubChem
# Tb PFK inh: inhibitors of T. brucei phosphofructokinase; O15648; T. brucei PFK, ADP-Glo luminescence; Potency, µM (top dose mostly 57.5 µM), for inactives: at the highest dose activity, negative = inhibition, actives largely listed as inhibitors; 330,000 tested, 0.17% active; AID 485367;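 also: potency is read from the fitted curve at half-maximal effect; 0% = uninhibited 1x PFK enzyme wells and -100% = no-enzyme wells; nearly all actives have a fitted effect of over 60% in size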
#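 Activity is normalized to no-enzyme wells (full inhibition) and 1.25 nM enzyme wells (no inhibition). Reaction: 0.5 mM F6P, 0.1 mM ATP, 45 min RT, ADP-Glo luminescence; concentration-response curves fitted and classed by quality.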
# RXFP1 antagonist: antagonists of human relaxin receptor RXFP1 | Q9HBX9 | HEK293-RXFP1, relaxin-stimulated cAMP HTRF, 30 min; hits give low values | activity change, negative = inhibition, % at 57.5 µM | 350,000 tested, 0.59% active;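 active = activity change of -60% or lower, but not beyond a set lower limit; inconclusive = change between -60% and -40%, or beyond the set limit; inactive = change above -40%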; also: % is scaled to controls: 0 for no effect and ±100 for the full control effect
# Target sequence (Q9HBX9 whole entry, looked up): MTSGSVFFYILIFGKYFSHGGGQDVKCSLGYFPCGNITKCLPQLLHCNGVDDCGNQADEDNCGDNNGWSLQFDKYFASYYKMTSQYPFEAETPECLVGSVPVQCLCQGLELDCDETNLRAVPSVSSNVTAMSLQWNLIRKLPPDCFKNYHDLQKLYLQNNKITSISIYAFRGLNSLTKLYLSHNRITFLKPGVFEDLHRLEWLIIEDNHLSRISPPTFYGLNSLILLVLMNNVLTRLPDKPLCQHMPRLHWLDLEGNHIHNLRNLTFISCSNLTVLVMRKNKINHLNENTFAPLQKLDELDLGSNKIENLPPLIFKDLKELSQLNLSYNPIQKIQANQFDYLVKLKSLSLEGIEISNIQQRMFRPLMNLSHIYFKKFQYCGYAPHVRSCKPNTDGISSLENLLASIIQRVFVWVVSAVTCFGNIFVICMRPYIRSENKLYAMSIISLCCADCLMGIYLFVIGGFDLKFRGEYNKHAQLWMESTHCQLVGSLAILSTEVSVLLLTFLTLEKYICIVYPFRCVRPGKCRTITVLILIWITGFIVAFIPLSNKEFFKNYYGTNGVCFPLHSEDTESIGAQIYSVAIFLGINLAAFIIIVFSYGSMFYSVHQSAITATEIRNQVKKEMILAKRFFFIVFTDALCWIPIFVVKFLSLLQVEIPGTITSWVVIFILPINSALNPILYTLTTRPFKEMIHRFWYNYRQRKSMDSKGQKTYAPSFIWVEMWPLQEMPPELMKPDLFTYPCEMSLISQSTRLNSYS
# gsp agonist: agonists of gsp mutant (McCune-Albright syndrome); Potency, µM (highest dose often 76.9 µM), without a hit: top-dose activation (cAMP increase), most hits filed as activators; gsp mutant cells, cAMP HTRF, 30 min; 340,000 tested, 0.13% active; active = well fitted activation curve with a large enough effect; inconclusive = small, poorly fitted or top-dose-only effect, or another doubt; inactive = no such curve, though single readings can be large or run the other way; cell line not stated here;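 also: phosphodiesterase inhibitor Ro 20-1724 added with compounds to block cAMP breakdown; potency is read from the fitted curve at half-maximal effect; nearly all actives have a fitted effect of over 60% in size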
#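 Cells stably selected in G418 were plated at 2000/well, grown 16-24 hr, then given compounds in DMSO with the PDE inhibitor […] (300 uM solution added) for 30 min at 37C; cAMP was read by HTRF.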
# RXFP1 agonist: RXFP1 (human) receptor agonism | Q9HBX9 | HEK293T-RXFP1 cAMP TR-FRET, 30 min; response scale: percent of porcine relaxin response, buffer zero | Potency, µM (highest dose often 57.5 µM), for inactives: at the top dose activation, most hits filed as activators | 370,000 tested, 0.3% active; also: potency is read from the fitted curve at half-maximal effect; % is scaled to controls: 0 for no effect and ±100 for the full control effect; nearly all actives have a fitted effect of over 60% in size
#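 Agonist response is measured as cAMP accumulation in an RXFP1-transfected HEK293T line under PDE4 inhibition. Values are scaled between buffer-only and 29 nM porcine relaxin, and EC50s come from standard Hill equation fits.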
# p53 reactivation: re-activators of mutant p53; H1299 p53-A138V BP100-luciferase reporter, luminescence, 24 h; Potency, µM (series often up to 92.2 µM), without a hit: top-dose activity change, positive = activation, actives largely listed as activators; 320,000 tested, 0.063% active; AID 504706; also: potency is read from the fitted curve at half-maximal effect; % of control where 0% means no effect; nearly all actives have a fitted effect of over 45% in size
#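 p53-null H1299 cells stably carrying temperature-sensitive p53-A138V and a BP100-luciferase reporter were pinned with compounds (4-point, 1:5 series) and held 24 hrs at 37 deg C. Luminescence was read 10 min after detection reagent.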
# gsp antagonist: antagonizes gsp, the McCune-Albright syndrome mutation | gsp-mutant cells, cAMP HTRF, 30 min | Potency, µM (series often up to 76.9 µM), inactives show top-dose activity change, negative = inhibition, actives largely listed as inhibitors | 340,000 tested, 0.4% active; calls by dose curve; cell line not stated here;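 also: intracellular cAMP measured with PDE inhibitor Ro 20-1724 present during compound exposure; potency is read from the fitted curve at half-maximal effect; % is scaled to controls: 0 for no effect and ±100 for the full control effect; nearly all actives have a fitted effect of over 65% in size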
#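 HTRF cAMP measurement after 30 min RT detection following 30 min, 37C compound treatment alongside […] (added as 300 uM solution) in G418-selected cells seeded at 2000/well and grown 16–24 h.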
# The depositor's hits bear a star; u = inconclusive; x = no result shown; ! = not confirmed by another sample; [ ] = dose if it differs, or a comment. Only some compounds are listed: those with a hit (about 1.1% of all), similar ones and a draw of the others. Unless noted, calls follow the shape of the dose curve; as a rule, active = well fitted curve in the direction sought with a large enough effect; inconclusive = small, poorly fitted or top-dose-only effect, or another doubt; inactive = no such curve, though single readings can be large; an effect the other way counts as inactive or inconclusive.
SMILES,Tb PFK inh,RXFP1 antagonist,gsp agonist,RXFP1 agonist,p53 reactivation,gsp antagonist
COc1ccc(NC(=O)c2cc3ccccc3oc2=O)c(OC)c1,-2%,12,-32%,0%,25%,-1%
CCCOc1ccc(-c2c(=O)n(OCC(=O)OCC)c3ccccc3[n+]2[O-])cc1,1%,0,u,2%,x,-3%
COc1ccccc1C1CCN(C(=O)c2ccccc2)CC1,2%,-9,28%,1%,13%,0%
O=C(c1ccccc1O)N1N=C(c2ccccc2)CC1(O)C(F)(F)F (stereo unspecified),-2%,-76*,-94%,-1%,14%,1%
O=C(O)c1ccccc1C(=O)Nc1cccc([N+](=O)[O-])c1,-9%,13,1%,1%,3%,8%
CCc1ccc(NC(=O)C2CCN(S(=O)(=O)c3c(C)noc3/C=C/N(C)C)CC2)cc1,-10%,-62*,-1%,2%,4%,-9%
CCOC(=O)/C(=N\Nc1ccccc1Cl)N1CC(C)OC(C)C1 (stereo unspecified),-18%,-67*,26%,2%,0%,-13%
c1ccc2c(c1)[nH]c1c(N3CCSCC3)ncnc12,7%,2,21%,1%,7%,14µM*
O=C(Nc1ccc(C(=O)N2CCCC2)cc1)c1ccccc1F,u,-4,14%,0%,u,-3%
Cc1[nH]n(-c2ccccc2)c(=O)c1/C=C1\C=NN=C1c1ccccc1,-26%,-110*,-3%[15.4 µM],2%,9%,u
Cc1csc2ncc(C(=O)NC(C)c3ccccc3)c(=O)n12 (stereo unspecified),-4%,5,18µM*,10%,0%,-2%
Cc1cc(NC(=O)CCS(=O)(=O)c2ccc3c(c2)NC(=O)C(C)S3)ccc1Br (stereo unspecified),1%,1,-16%,-2%,18%,u
O=C(NCC1COCCO1)c1ccc2nc(Cc3cccc(Cl)c3)oc2c1 (stereo unspecified),15µM*,-3,3%[15.4 µM],0%,9%,-8%
CCc1ccc(NC(=O)CSc2nc3n[nH]c(C)c3c(=N)n2-c2ccccc2C)cc1,x,-19,x,16%,x,x
O=C(CCCn1c(=S)[nH]c2ccccc2c1=O)N1CCCCC1,-11%,u,8%,0%,6%,11%
COc1ccc(/C=C2\SC(=S)N(NS(=O)(=O)c3ccccc3)C2=O)c(OC)c1,-1%,-68*,-155%,4%,2%,u
Cc1cccc(N2CCN(C(=O)CCCSc3nc4ccccc4[nH]3)CC2)c1C,-14%,-29,-3%,2%,-6%,45µM*
COC(=O)C(CCSC)Nc1ncnc2onc(-c3ccc(F)cc3)c12 (stereo unspecified),x,-21,x,3%,x,x
O=C(/C=C/c1ccccc1)NC(=O)c1ccccc1O,25%,-8,-13%,2%,28µM*,-14%
O=C(Nc1ccsc1C(=O)O)c1cccc(Oc2ccccc2)c1,0%,-80*,22%[15.4 µM],10%,u,u
O=C(Nc1cc(C(=O)N2CCCC2)ccc1N1CCCC1)c1ccccc1F,-7%,-26,u,-1%,-1%,6.3µM*
CC(C)Cc1ccc(C(C)/C=C2/CCC(CN3CCCCC3)C2=O)cc1 (stereo unspecified),x,-21,19%,x,x,7%
Cc1ccc(CNC(=O)CSc2ncc3c(n2)-c2ccc(Cl)cc2N(Cc2ccccc2)S3(=O)=O)cc1,x,x,x,28µM*,x,x
CCCOc1cccc(C2/C(=C(/O)c3ccc4c(c3)CC(C)O4)C(=O)C(=O)N2CCN2CCOCC2)c1 (stereo unspecified),-2%,17,u,25µM*,-3%,-3%
CC(C)(C)OC(=O)NCCCCCc1nnc(SCC(=O)Nc2cccc(Cl)c2)o1,-7%,-3,13%,2%,0%,35µM*
SMILES,Tb PFK inh,RXFP1 antagonist,gsp agonist,RXFP1 agonist,p53 reactivation,gsp antagonist
COc1ccc(C[C@@H]2OC3(C=CC(=O)C=C3)O[C@H]2Cc2ccc(OC)cc2)cc1,x,-92*,-14%,x,x,-10%
CCN1CCc2c(sc(NC(=S)NC(=O)c3ccc(Cl)cc3)c2C(N)=O)C1,1%,-110*,11%[15.4 µM],-6%,-1%,-18%
Cc1ccc(C(C2C(=O)CC(C)(C)CC2=O)C2C(=O)CC(C)(C)CC2=O)s1,-14%,-68*,-29%,-2%,-5%,-13%
CCCc1ccc2oc(C(=O)NCCc3nc(C(=O)OCC)cs3)c(C)c2c1,-3%,-79*,18%[15.4 µM],0%,x,u
Cc1ccc2nc(-c3ccccc3)cc(C(=O)N(C)CC(=O)Nc3ccccc3Br)c2c1,2%,-75*,11%[15.4 µM],0%,1%,u
CCOc1ccc(-n2cc(-c3ccccc3)c3c(=O)[nH]cnc32)cc1,-2%,-97*,19%,0%,-6%,u
CCOc1ccccc1CN1CCc2nc(Nc3ccccc3)ncc2C1,x,-39,x,-1%,x,x
Cc1ccc(S(=O)(=O)N(C)c2ccc(C(=O)Nc3ccccn3)cc2)cc1,2%,-25,-27%,0%,-3%,-28%
COc1ccc(CN(C(=O)c2ccco2)C2CC(C)N(C)CC2C)cc1 (stereo unspecified),-3%,-15,-12%,1%,6%,4%
CCCCNC(C(=O)Nc1cccc(S(=O)(=O)N2CCOCC2)c1)c1ccccc1 (stereo unspecified),-4%,-1,-1%[15.4 µM],2%,-5%,11µM*
CC(C)(O)C(=O)NNC(=S)NCc1ccco1,-4%,-1,18%,4%,-1%,4%
CC1CCN(C(=O)CSc2nc3c(c(=O)n2C)SCC3)CC1,-2%,1,1%,2%,18%,-9%
Cc1ccccc1OCc1nc(-c2ccc(NC(=O)c3ccc4c(c3)OCO4)cc2)no1,-4%,-4,10%,0%,19%,8%
Cc1nc(SC(C)C(=O)NCC2CCCO2)c2cc(-c3ccccc3)sc2n1 (stereo unspecified),-1%,-69*,-5%[15.4 µM],1%,0%,-30%
CCc1nnc(NC(=O)c2cc(-c3ccncc3)nc3ccccc23)s1,0%,4,8%,6%,-2%,-14%
O=C(CCCn1c(=S)[nH]c2cc3c(cc2c1=O)OCO3)NC1CC1,0%,-72*,0%,4%,2%,16%
O=C(c1ccc(CS(=O)Cc2ccc(Cl)cc2)o1)N1CCN(c2ccc(F)cc2)CC1 (stereo unspecified),-9%,-1,-23%,1%,-14%,-3%
